In PubChem BioAssay AID1209 (Sanford-Burnham Center for Chemical Genomics, 2008):
Among all 190,000 compounds or so, about 810 (0.43%) were called active. For the sample, actives were picked, then their nearest neighbours and some compounds at random. Values without a mark were called inactive. Rule as the data show it: active = inhibition above about 50%; inactive = the rest.

Target: Mannose-6-phosphate isomerase (Homo sapiens) (UniProt P34949)
Assay: MPI enzyme activity inhibition – biochemical, fluorescence intensity, coupled assay, primary screen (AID 1209);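 also: plate controls were DMSO vehicle for no effect and wells lacking substrate for full effect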
Conditions: purified PMI enzyme, at 20 µM, stronger effect = higher value

Chain of Mannose-6-phosphate isomerase (Homo sapiens) (P34949 whole entry, looked up): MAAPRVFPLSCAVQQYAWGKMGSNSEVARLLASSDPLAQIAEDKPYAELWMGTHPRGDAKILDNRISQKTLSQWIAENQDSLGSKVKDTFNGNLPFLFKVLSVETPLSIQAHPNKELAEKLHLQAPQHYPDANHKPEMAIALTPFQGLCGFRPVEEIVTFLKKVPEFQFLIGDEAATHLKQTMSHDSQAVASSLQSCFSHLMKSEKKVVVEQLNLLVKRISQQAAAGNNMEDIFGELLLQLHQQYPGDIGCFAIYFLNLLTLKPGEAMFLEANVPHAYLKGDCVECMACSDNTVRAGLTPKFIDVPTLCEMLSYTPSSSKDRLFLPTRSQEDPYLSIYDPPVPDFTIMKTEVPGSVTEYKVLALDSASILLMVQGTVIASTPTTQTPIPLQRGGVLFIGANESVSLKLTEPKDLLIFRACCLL

SMILES | inhibition
CCOc1cccc(N2C(=O)CC(N(CCc3ccc(OC)c(OC)c3)C(=O)CC)C2=O)c1 (centres undefined) | 57% (active)
CCc1ccccc1NC(=O)c1cc(C2CC2)on1 | -4.9%
Cc1ccc(CNC(=O)CCNC(=O)c2ccco2)cc1 | -8.4%
c1ccc(N2CCN(c3c4c(nc5ncnn35)CCC4)CC2)cc1 | 68.8% (active)
O=C(C1CC1)N1N=C(C2CCCCC2)CC1(O)C(F)(F)F (centres undefined) | 6.9%
COc1cc(OC)cc(-n2nnnc2SCC(=O)Nc2ccc(C(C)=O)cc2)c1 | 5.1%
CCCCN(CC)c1nc(N)c2c(N)nc(OCC)cc2c1C#N | 37.5%
COc1ccc(Cc2nnc(N)s2)cc1OC | -1.6%
CCN(CC)c1ccc(C=Nc2ccc(C)cc2C)c(O)c1 | -0.7%
CNc1nc(-c2ccccc2)[n+](-c2ccc(C)cc2)s1 | 89.5% (active)
Cc1ccc(NS(=O)(=O)c2ccccc2[N+](=O)[O-])cc1C | -10.7%
COc1ccc(N=c2oc3cc(O)ccc3cc2C(=O)Nc2ccccn2)cc1OC | 14.8%
CSC1=N/C(=C\c2ccc(C)s2)C(=O)S1 | 7%
COC(=O)c1ccc(NC(=S)NCCCN2CCCC2=O)cc1 | -0.7%
Oc1ccc(CNc2ccccc2F)c2cccnc12 | 45.3%
Cc1ccccc1OCC(=O)N(Cc1ccc(N(C)C)cc1)C1CCS(=O)(=O)C1 (centres undefined) | 3.1%
Cc1ccc2sc(C)[n+](CCC(C)S(=O)(=O)[O-])c2c1 (centres undefined) | 1%
COCCN1C(=O)Cc2c1nc(N)c1c(N)nc(N3CCN(c4ccc(F)cc4)CC3)c(C#N)c21 | 40.2%
CCn1nc(CC(=O)Nc2nnc(CC(=O)N3CCCC3)s2)c2ccccc2c1=O | 50.5% (active)
CCc1nc(N=Nc2c(O)[nH]c3ccccc23)c2c3c(sc2n1)CCC3 | -5.7%
CSc1ccc(-c2nc(O)c3cnccn23)cc1 | -16.4%
CCOC(=O)c1sc(NC(=O)c2ccncc2)c(C#N)c1C | 49.3%
O=S1(=O)CC(O)C(NCc2ccco2)C1 (centres undefined) | -0.2%
Cc1ccc(S(=O)(=O)NCC(=O)N(c2ccccc2)C(C(=O)NCc2ccccc2)c2ccco2)cc1 (centres undefined) | 57.1% (active)
COc1cc(CNc2ccc3[nH]c(=O)[nH]c3c2)ccc1OCC(=O)NC(C)(C)C | 82.4% (active)
S=c1[nH]nc(C2COc3ccccc3O2)o1 (centres undefined) | -16.3%

SMILES | inhibition
COc1ccc(C=Nc2ccc3[nH]ncc3c2)c(O)c1 | 47.9%
O=c1nc(-c2ccccc2)c2ccccc2[nH]1 | 10.3%
CCOC(=O)c1sc(NC(=O)CSc2nnnn2-c2ccccc2)c(C(=O)OCC)c1C | 14.3%
CCOC(=O)c1sc(NC(=O)CSc2nc(C)cc(-c3ccccc3)n2)c(C#N)c1C | 61.2% (active)
O=[N+]([O-])c1cccc(-c2nc3ccc([N+](=O)[O-])cc3[nH]2)c1 | -13.7%
Cc1cc(C)n(CC(=O)N/N=C/c2ccc3c(c2)OCO3)n1 | 12.1%
Cc1ccc2c(c1)n([O-])c1c([n+]2=O)CCCC1 | 17.7%
COC(=O)C1=C(C(=O)OC)SC(=C2C(=S)C(C)(C)N(C(=O)CC(C)C)c3ccccc32)S1 | 38.8%
COC(=O)c1ccc(Sc2ccc(Cl)cc2)c(N)c1 | 9.3%
Cc1ccc(Nc2cc(-n3nc(C)cc3C)ncn2)c(C)c1 | -0.1%
COc1ccc(S(=O)(=O)NN=C2CCCCC2)cc1 | -30.4%
COc1ccc(/C=N/Nc2cc(N3CCCC3)nc(N3CCCC3)n2)cc1 | 32%
Cc1nn(CC(=O)Nc2nccs2)c(C)c1[N+](=O)[O-] | -3.9%
C=CCn1c(=S)[nH]c2ccccc2c1=O | 1.8%
O=C(CNc1cccc2ccccc12)c1ccc([N+](=O)[O-])cc1 | 25.3%
CCOC(=O)c1c(NC(=O)CN(C)C)sc(C(=O)N(CC)CC)c1C | 8.3%
Cc1ccc(NC(=O)Nc2c(C)n(C)n(-c3ccccc3)c2=O)cc1C | -4%
O=C1CCN2C=Nc3cccc4ccc1c2c34 | 84.5% (active)
Cc1[nH]nc2c1C(c1ccco1)C(C#N)=C(N)O2 (centres undefined) | -18%
O=C(NNC(=O)C(c1ccccc1)c1ccccc1)c1ccccn1 | 10.3%
C=CCn1c(SCC(=O)c2cccs2)nnc1-c1cccc(OC)c1 | 11.5%
CC(=O)c1c(C)[nH]c(C(=O)O)c1C | 13.6%
O=C(CCCn1cnc([N+](=O)[O-])n1)Nc1ccc(Cl)cc1Cl | 8.7%
Cc1cccc(NCc2ccccc2O)c1C | 29%
CCn1c(N)c(C(=O)N2CCOCC2)sc1=S | 8.6%
CCCC(=O)C1=C(O)C(c2cccc(Oc3ccccc3)c2)CCC1=O (centres undefined) | -21%

SMILES | inhibition
Cc1cc(C)c2[nH]c(=O)c(CN(CC3CCCO3)C(=S)Nc3ccccc3)cc2c1 (centres undefined) | 28.3%
OCCC1CN(Cc2cnc(-c3cccc4ccccc34)nc2)CCN1C1CCCCC1 (centres undefined) | 13.3%
O=C1CCNc2ccc(-c3ccccc3)cc21 | 3.1%
CN1CCc2c(C#N)c(N3CCCCC3)nc(NCc3ccccc3)c2C1 | 26.6%
CN(C)C(=O)c1nc2ccccc2s1 | 4.6%
CCOc1ccc(C2CC(c3cccc(C)c3)n3ncnc3N2)cc1 (centres undefined) | 2.6%
Cc1cc(N=Cc2c(O)ccc3ccccc23)no1 | 43.9%
Cc1cccc(-n2ccnc2SCC(=O)N2CCCc3ccccc32)c1C | 5.4%
COc1ccc(C2(O)CCN(C(=O)c3c(F)cccc3F)CC2)cc1 | 2.8%
C[N+]1=C(/C=C/Nc2ccccc2Cl)C(C)(C)c2ccccc21 | 78.4% (active)
O=[N+]([O-])c1cc([N+](=O)[O-])c2c(=Nc3ccccc3)n(-c3ccccc3)n(O)c2c1 | 10.6%
Cn1c(=Nc2ccc(N3CCOCC3)cc2)ccc2ccccc21 | 78.4% (active)
Cc1cc(SCC(=O)N/N=C/c2ccc(O)c(O)c2)c(C)cc1Br | 18%
Cc1ccc2nc(SCC(=O)N3CCOCC3)[nH]c2c1 | -2.9%
CCOCCCNC(=O)c1ccc(N2CCOCC2)c(NS(=O)(=O)c2ccc(OC)cc2)c1 | -1.6%
Cc1cc(Oc2ccccc2)nc(SCC(N)=O)n1 | -2%
CN1C=C/C(=C\c2cc[n+](C)c3ccccc23)c2ccccc21 | 59.2% (active)
CCN=c1scc(-c2ccco2)n1/N=C/c1ccc(OC)c(O)c1 | -0.4%
O=C(Nc1ccc([N+](=O)[O-])cc1)Nc1ccc(N2CCOCC2)c2nonc12 | 34.2%
c1ccc(C2=Nn3c(nnc3-c3ccco3)SC2)cc1 | 75.6% (active)
Cc1cccc(NC(=O)c2sc3nc4c(c(-c5cccs5)c3c2N)CN(C)CC4)c1 | -14.8%
COCCn1c(C(=O)N2CCCC2)cc2c1C[C@H]1CN(C(=O)c3ccccc3)[C@@](Cc3ccc(F)cc3)(C(=O)OC)[C@@H]21 | 13.8%
CCOC(=O)C1=C(C)Nc2ccccc2N=C1NC(=O)Cc1ccc(Br)cc1 | 18.8%
O=C(Cc1cnn(-c2ccccc2)c1)c1ccc(O)c(O)c1O | 70.8% (active)
COc1cccc(NC(=O)c2cc(-c3cccnc3)nc3c(Cl)cccc23)c1 | 1.6%
Cc1cccnc1NC(=O)C1CCN(S(=O)(=O)c2c(C)noc2/C=C/c2ccco2)CC1 | 50.7% (active)

SMILES | inhibition
Cc1nnsc1SC(C)C(=O)O (centres undefined) | 64.6% (active)
Oc1c(CN2CCCCC2)cc(COCc2ccccc2)c2cccnc12 | 46.6%
Cc1nn(C2CCS(=O)(=O)C2)c(Cl)c1/C=C/C(=O)OCC(=O)Nc1ccccc1[N+](=O)[O-] (centres undefined) | 18.2%
O=[N+]([O-])c1ccc2c(c1)ncn2-c1ccccc1 | -3.3%
CCOP(=O)(OCC)C(Nc1ccc(C)cc1)c1ccco1 (centres undefined) | -14.5%
CCC(C)(C)c1ccc(OCCN2C(=O)NC(C)(C)C2=O)cc1 | 7.4%
Cc1ccc(C(=O)c2coc3c2C(=O)C(=O)c2ccccc2-3)cc1 | 72.9% (active)
COc1ccc2c(c1)CC/C2=N\OC(=O)c1ccccc1C | -5%
CC(C)(C)C1CCc2c(C(=O)NNC(=O)CCCC(=O)O)csc2C1 (centres undefined) | -6.1%
CCOc1ccccc1N1CCN(c2nc(N)c(C#N)c(CC#N)c2C#N)CC1 | 12.6%
Cc1cccc(-n2c(Cc3ccccc3)nnc2SCC(=O)N2CCOCC2)c1 | -6.7%
O=C(Nc1cccc(S(=O)(=O)Nc2ccc(Cl)cc2)c1)c1ccc(Cl)nc1 | 15.9%
C/C(=N\NC(=O)CCc1c[nH]c2ccccc12)c1ccc([N+](=O)[O-])cc1 | 7.7%
Cc1ccc(-c2nnc3n2N=C(c2ccc(Br)cc2)CS3)cc1 | -12.4%
NS(=O)(=O)c1ccc(NC(=S)NNC(=O)c2cccs2)cc1 | 63.3% (active)
COc1cc(C(=S)N2CCN(c3ccccc3Cl)CC2)cc(O)c1O | 67.5% (active)
CCCCNC(=O)CC1S/C(=N/N=C/c2ccc(OC)cc2)NC1=O (centres undefined) | -7.8%
CCc1ccc(/C=C/c2c[nH]c3ccccc23)[n+](CC)c1 | 51.8% (active)
Cc1cccc2sc(N(CCCN(C)C)C(=O)c3cc4ccccc4oc3=O)nc12 | 11.8%
CCC(=O)N1c2ccccc2NC2=C(C(=O)CC(C)(C)C2)C1c1cccnc1 (centres undefined) | 7.2%
CCCn1nc(C(=O)NC2CCCc3ccccc32)c2ccccc2c1=O (centres undefined) | 6.9%
CCOc1ccc(-c2nnc(-c3ccccc3)o2)cc1 | -0.3%
Cc1cc(NC(=O)CCc2ccc(S(=O)(=O)N3CCOCC3)cc2)n(-c2ccccc2)n1 | -7%
O=C(CCn1c(=O)sc2ccccc21)NCCC1=CCCCC1 | 3.6%
Cc1c(N=Nc2ccc(O)cc2)c(=O)n(-c2ccccc2)n1C | 15.5%
CN1CCC(N(C)C(=O)/C=C/c2cn(-c3ccccc3)nc2-c2cccs2)CC1 | -5.9%
